Source: PubChem BioAssay (NCATS)
Records with an inconclusive call do not appear. Unmarked numbers belong to inactive results. Activity calls are given as the source filed them. Unless noted, calls follow the shape of the dose curve; as a rule, active = well fitted inhibition curve with a large enough effect; inconclusive = small, poorly fitted or top-dose-only effect; inactive = flat fitted curve, though single readings scatter.

Target: T1, Tyrosine-protein phosphatase non-receptor type substrate 1 (Homo sapiens) + Leukocyte surface antigen CD47 (Homo sapiens) (UniProt P78324+Q08722)
T1 sequence (P78324 whole entry, looked up): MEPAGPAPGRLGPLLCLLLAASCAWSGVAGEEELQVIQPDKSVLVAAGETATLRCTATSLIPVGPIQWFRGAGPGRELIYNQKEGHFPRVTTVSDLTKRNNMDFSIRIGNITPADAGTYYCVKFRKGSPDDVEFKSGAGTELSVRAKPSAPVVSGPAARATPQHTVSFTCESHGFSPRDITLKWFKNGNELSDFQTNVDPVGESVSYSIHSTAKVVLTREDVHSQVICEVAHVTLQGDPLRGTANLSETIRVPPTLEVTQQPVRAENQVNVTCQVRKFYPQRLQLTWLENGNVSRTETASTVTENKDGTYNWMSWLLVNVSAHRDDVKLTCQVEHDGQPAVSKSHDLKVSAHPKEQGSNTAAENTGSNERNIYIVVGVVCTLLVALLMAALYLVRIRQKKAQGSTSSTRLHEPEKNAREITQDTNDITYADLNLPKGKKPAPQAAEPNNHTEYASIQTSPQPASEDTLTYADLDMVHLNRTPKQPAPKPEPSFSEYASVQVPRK
T1 sequence (Q08722 whole entry, looked up): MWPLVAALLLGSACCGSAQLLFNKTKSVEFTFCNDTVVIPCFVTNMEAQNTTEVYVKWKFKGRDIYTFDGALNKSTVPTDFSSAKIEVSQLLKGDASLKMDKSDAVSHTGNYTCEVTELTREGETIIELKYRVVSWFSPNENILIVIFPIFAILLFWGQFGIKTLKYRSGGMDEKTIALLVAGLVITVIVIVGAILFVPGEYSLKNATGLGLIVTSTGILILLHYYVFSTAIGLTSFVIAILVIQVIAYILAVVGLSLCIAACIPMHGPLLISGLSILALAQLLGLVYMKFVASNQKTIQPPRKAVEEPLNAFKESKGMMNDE
Assay: CD47-SIRPalpha protein protein interaction - HTRF assay qHTS validation (AID 1347058; active = well fitted curve in the direction sought with a large enough effect in the signal ratio, not every such curve was filed as active; the % refers to the signal ratio; also: 0% is about no effect)
Details: TR-FRET HTRF CD47-His / biotin-SIRPalpha binding, ratio 665/615; series mostly up to 38.3 µM; activity change, negative = inhibition: at the top concentration
Method in brief: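 Soluble extracellular domains (6His-CD47, Avi-tag-biotinylated SIRPalpha) in PBS pH 7.4 with 0.05% IGEPAL CA-630. Compounds were preincubated 30 min at RT with CD47 and anti-His-Eu, then SIRPalpha and SAV-XL665 were added. TR-FRET 665/615 ratio.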

Compound | activity change, negative = inhibition [%]
CN(C(=O)Cc1ccc(Cl)c(Cl)c1)C(CN1CCCC1)c1cccc(OCC(=O)O)c1 (configuration not stated) | -3.11
CC1(C(=O)O)C2CCC(O2)C1(C)C(=O)O (configuration not stated) | 0.689
COC(=O)N1CCN(C(=O)Cc2ccc(Cl)c(Cl)c2)C(CN2CCCC2)C1 (configuration not stated) | 0.314
Nc1ccc(CCN2CCN(c3cccc(C(F)(F)F)c3)CC2)cc1 | 6.68
Ic1ccccc1CNC1C2CCN(CC2)C1C(c1ccccc1)c1ccccc1 (configuration not stated) | -0.335
C[C@H](N)Cc1cccc(C(F)(F)F)c1 | -0.836
CO[C@H]1CC=C2CCN3CCC4=C(CC(=O)OC4)[C@]23C1 | 0.747
Cc1o[nH]c(=O)c1CC(N)C(=O)O (configuration not stated) | 1.33
C[N+]1(C)CCc2cc3c(cc2[C@H]1[C@@H]1OC(=O)c2c1ccc1c2OCO1)OCO3 | 3.17
Oc1ccc2c3c1O[C@H]1c4[nH]c5ccccc5c4C[C@@]4(O)C(C2)N(CC2CC2)CCC314 (some centres not stated) | -15.7
O=C(NC1CN2CCC1CC2)c1cc2ccoc2cn1 (configuration not stated) | -3.2
CCCCCCCCCCCCCC(=O)O[C@@H]1[C@@H](C)[C@@]2(O)[C@@H](C=C(CO)C[C@@]3(O)C(=O)C(C)=C[C@@H]23)C2C(C)(C)[C@@]21OC(C)=O (some centres not stated) | -2.24
C[C@H]1C2Cc3ccc(O)cc3[C@@]1(C)CCN2CC1CC1 | -1.43
Oc1ccc2c3c1O[C@H]1c4oc5ccccc5c4C[C@@]4(O)C(C2)N(CC2CC2)CCC314 (some centres not stated) | -11.6
Nc1cc2c(ncn2CCOCP(=O)(O)O)c(=O)[nH]1 | 2.18
CNc1ccc2oc(C[C@H]3O[C@@]4(CC[C@H]3C)O[C@H]([C@H](C)C(=O)c3ccc[nH]3)[C@H](C)C[C@H]4C)nc2c1C(=O)O | 4.82
O=C1C=CC(=O)C=C1 | 3.22
CC(C)(C)OC(=O)NC1[C@H]2CNC[C@@H]12 (some centres not stated) | 2.82
NC(=O)COc1c(F)cc(SCCNS(=O)(=O)c2ccccc2)cc1F | -0.837
C=CCN1C[C@@H](C)N([C@H](c2ccc(C(=O)N(CC)CC)cc2)c2cccc(OC)c2)C[C@@H]1C | -1.47
C=CCN1CCC23c4c5ccc(O)c4O[C@H]2C(=O)CC[C@@]3(O)C1C5 (some centres not stated) | 1.5
CCCn1c(=O)c2[nH]c(C3CCCC3)nc2n(CCCOC(=O)c2ccc(S(=O)(=O)F)cc2)c1=O | 1.41

Target: T1, Tyrosine-protein phosphatase non-receptor type substrate 1 (Homo sapiens) + Leukocyte surface antigen CD47 (Homo sapiens)
Assay: CD47-SIRPalpha protein protein interaction - Alpha assay qHTS validation (AID 1347059);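 also: bead proximity luminescence from CD47 binding SIRPalpha after compound preincubation with SIRPalpha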; also: potency is read from the fitted curve at half-maximal effect; as to activity change, negative = inhibition: % is scaled to controls: 0 for no effect and ±100 for the full control effect
Details: AlphaScreen CD47-His/biotin-SIRPalpha binding, LOPAC; series mostly up to 38.3 µM; activity change, negative = inhibition: at the top concentration
Method in brief: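 SIRPalpha-biotin 25 nM + cpd, 30 min RT, dark; add CD47-His 12.5 nM, 30 min; add Ni-NTA/SAV beads 10 ug/mL, 30 min; AlphaScreen. Buffer PBS pH 7.4 + 0.05% IGEPAL CA-630. Non-biotinylated SIRPalpha as control inhibitor.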

Compound | activity change, negative = inhibition [%] | Potency
CN(C(=O)Cc1ccc(Cl)c(Cl)c1)C(CN1CCCC1)c1cccc(OCC(=O)O)c1 (configuration not stated) | -1.62 | –
CC1(C(=O)O)C2CCC(O2)C1(C)C(=O)O (configuration not stated) | 2.9 | –
COC(=O)N1CCN(C(=O)Cc2ccc(Cl)c(Cl)c2)C(CN2CCCC2)C1 (configuration not stated) | 1.73 | –
O=C1/C(=C/c2ccccc2)C[C@@]2(O)[C@H]3Cc4ccc(O)c5c4[C@@]2(CCN3CC2CC2)[C@H]1O5 | -15.2 | –
Nc1ccc(CCN2CCN(c3cccc(C(F)(F)F)c3)CC2)cc1 | -23.9 | –
C[C@]12Cc3cn4c(nc3C=C1CCC1C2CC[C@@]2(C)[C@H]1CC[C@@]2(O)C#N)nc1ccccc14 (some centres not stated) | 4.84 | –
Ic1ccccc1CNC1C2CCN(CC2)C1C(c1ccccc1)c1ccccc1 (configuration not stated) | -4.51 | –
C[C@H](N)Cc1cccc(C(F)(F)F)c1 | 1.14 | –
N[C@@H](Cn1oc(=O)[nH]c1=O)C(=O)O | 1.32 | –
CO[C@H]1CC=C2CCN3CCC4=C(CC(=O)OC4)[C@]23C1 | 0.225 | –
CC(=O)c1c(O)c(C)c(O)c(Cc2c(O)c3c(c(C(=O)/C=C/c4ccccc4)c2O)OC(C)(C)C=C3)c1O | – | 16.5 µM (active)
Cc1o[nH]c(=O)c1CC(N)C(=O)O (configuration not stated) | -2.18 | –
C[N+]1(C)CCc2cc3c(cc2[C@H]1[C@@H]1OC(=O)c2c1ccc1c2OCO1)OCO3 | 4.67 | –
Oc1ccc2c3c1O[C@H]1c4[nH]c5ccccc5c4C[C@@]4(O)C(C2)N(CC2CC2)CCC314 (some centres not stated) | -2.17 | –
O=C(NC1CN2CCC1CC2)c1cc2ccoc2cn1 (configuration not stated) | 0.546 | –
CCCCCCCCCCCCCC(=O)O[C@@H]1[C@@H](C)[C@@]2(O)[C@@H](C=C(CO)C[C@@]3(O)C(=O)C(C)=C[C@@H]23)C2C(C)(C)[C@@]21OC(C)=O (some centres not stated) | -13.7 | –
C[C@H]1C2Cc3ccc(O)cc3[C@@]1(C)CCN2CC1CC1 | 5.14 | –
Nc1cc2c(ncn2CCOCP(=O)(O)O)c(=O)[nH]1 | 2.97 | –
CNc1ccc2oc(C[C@H]3O[C@@]4(CC[C@H]3C)O[C@H]([C@H](C)C(=O)c3ccc[nH]3)[C@H](C)C[C@H]4C)nc2c1C(=O)O | -15.1 | –
NC(C(=O)O)c1cc(=O)[nH]o1 (configuration not stated) | 2.8 | –
CN1CC[C@@]2(C)c3cc(O)ccc3N(C)C12 (some centres not stated) | -12.5 | –
O=c1ccc2[nH]cc(C3=CCNCC3)c2[nH]1 | 1.73 | –
O=C1C=CC(=O)C=C1 | -0.234 | –
CC(C)(C)OC(=O)NC1[C@H]2CNC[C@@H]12 (some centres not stated) | 0.954 | –
C[C@H](N)CN1CCc2ccc(Br)cc21 | -14.5 | –
NC(=O)COc1c(F)cc(SCCNS(=O)(=O)c2ccccc2)cc1F | -7.1 | –
C=CCN1C[C@@H](C)N([C@H](c2ccc(C(=O)N(CC)CC)cc2)c2cccc(OC)c2)C[C@@H]1C | 0.292 | –
C=CCN1CCC23c4c5ccc(O)c4O[C@H]2C(=O)CC[C@@]3(O)C1C5 (some centres not stated) | 1.73 | –
CCCN1CCc2cc(O)cc3c2[C@H]1Cc1ccc(O)c(O)c1-3 | -26.9 | –
CCCn1c(=O)c2[nH]c(C3CCCC3)nc2n(CCCOC(=O)c2ccc(S(=O)(=O)F)cc2)c1=O | 1.38 | –
